Source: the supplement of paper PMC8728848
The entries come from a sample that favours the strongest signals as a whole.

Assays:
Assay in all cases: glycan array binding signal (z-score within array); higher = stronger binding
Settings in all cases: glycan notation: IUPAC condensed, linker removed
[1] = target: Fuc(a1-2)Gal(b1-3)GalNAc(b1-3)Gal(a1-4)Gal(b1-4)Glc
Outline: (§1)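 From the Consortium for Functional Glycomics database, 3228 arrays were curated, keeping only those whose protein sequence was available. Binding is given as a within-array Z-score averaged across arrays sharing a protein sequence and across linkers. Negative Z-scores can be read as non-binding.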

[2] = target: Fuc(a1-2)Gal(b1-4)GlcNAc(b1-2)Man(a1-3)[Fuc(a1-2)Gal(b1-4)GlcNAc(b1-2)Man(a1-6)]Man(b1-4)GlcNAc(b1-4)GlcNAc
Outline: as §1

[3] = target: Fuc(a1-2)Gal(b1-4)GlcNAc(b1-3)Gal(b1-4)GlcNAc(b1-2)Man(a1-3)[Fuc(a1-2)Gal(b1-4)GlcNAc(b1-3)Gal(b1-4)GlcNAc(b1-2)Man(a1-6)]Man(b1-4)GlcNAc(b1-4)GlcNAc
Outline: as §1

[4] = target: Fuc(a1-2)Gal6S(b1-3)GlcNAc6S
Outline: as §1

Fuc(a1-2)[Gal(a1-3)]Gal = target: Fuc(a1-2)[Gal(a1-3)]Gal
Outline: as §1

[5] = target: Fuc(a1-2)[Gal(a1-3)]Gal(b1-4)GlcNAc(b1-6)GalNAc
Outline: as §1

[6] = target: Fuc(a1-2)[GalNAc(a1-3)]Gal(b1-4)GlcNAc(b1-2)Man
Outline: as §1

[7] = target: Fuc(a1-2)[GalNAc(a1-3)]Gal(b1-4)GlcNAc(b1-3)Gal(b1-4)GlcNAc(b1-3)Gal(b1-4)GlcNAc
Outline: as §1

[8] = target: Fuc(a1-3)[Gal(b1-4)]GlcNAc(b1-2)Man(a1-3)[Fuc(a1-3)[Gal(b1-4)]GlcNAc(b1-2)Man(a1-6)]Man(b1-4)GlcNAc(b1-4)[Fuc(a1-6)]GlcNAc
Outline: as §1

Gal(a1-3)Gal = target: Gal(a1-3)Gal
Outline: as §1

[9] = target: Gal(a1-3)Gal(b1-4)GlcNAc(b1-3)GalNAc
Outline: as §1

[10] = target: Gal(a1-4)Gal(b1-4)GlcNAc(b1-2)Man(a1-3)[Gal(a1-4)Gal(b1-4)GlcNAc(b1-2)Man(a1-6)]Man(b1-4)GlcNAc(b1-4)GlcNAc
Outline: as §1

Gal(b1-2)Gal = target: Gal(b1-2)Gal
Outline: as §1

Gal(b1-3)GalNAc(b1-3)Gal = target: Gal(b1-3)GalNAc(b1-3)Gal
Outline: as §1

[11] = target: Gal(b1-3)GalNAc(b1-4)[Neu5Ac(a2-3)]Gal(b1-4)Glc
Outline: as §1

Gal(b1-4)GlcNAc(b1-2)Man = target: Gal(b1-4)GlcNAc(b1-2)Man
Outline: as §1

[12] = target: Gal(b1-4)GlcNAc(b1-2)[Gal(b1-4)GlcNAc(b1-4)]Man(a1-3)[Gal(b1-4)GlcNAc(b1-2)Man(a1-6)]Man(b1-4)GlcNAc(b1-4)GlcNAc
Outline: as §1

[13] = target: Gal(b1-4)GlcNAc(b1-3)Gal(b1-4)GlcNAc
Outline: as §1

[14] = target: Gal(b1-4)GlcNAc(b1-3)Gal(b1-4)GlcNAc(b1-3)Gal(b1-4)GlcNAc(b1-3)Gal(b1-4)GlcNAc(b1-3)Gal(b1-4)GlcNAc(b1-2)Man(a1-3)[Gal(b1-4)GlcNAc(b1-3)Gal(b1-4)GlcNAc(b1-3)Gal(b1-4)GlcNAc(b1-3)Gal(b1-4)GlcNAc(b1-3)Gal(b1-4)GlcNAc(b1-2)Man(a1-6)]Man(b1-4)GlcNAc(b1-4)GlcNAc
Outline: as §1

[15] = target: Gal(b1-4)GlcNAc(b1-3)Gal(b1-4)GlcNAc(b1-3)Gal(b1-4)GlcNAc(b1-3)Gal(b1-4)GlcNAc(b1-3)Gal(b1-4)GlcNAc(b1-2)Man(a1-3)[Gal(b1-4)GlcNAc(b1-3)Gal(b1-4)GlcNAc(b1-3)Gal(b1-4)GlcNAc(b1-3)Gal(b1-4)GlcNAc(b1-3)Gal(b1-4)GlcNAc(b1-2)Man(a1-6)]Man(b1-4)GlcNAc(b1-4)[Fuc(a1-6)]GlcNAc
Outline: as §1

Gal3S(b1-3)GalNAc = target: Gal3S(b1-3)GalNAc
Outline: as §1

Gal6S(b1-4)GlcNAc6S = target: Gal6S(b1-4)GlcNAc6S
Outline: as §1

[16] = target: GalNAc(b1-3)Gal(a1-4)Gal(b1-4)GlcNAc
Outline: as §1

GalNAc(b1-3)GlcNAc = target: GalNAc(b1-3)GlcNAc
Outline: as §1

GalNAc(b1-4)Gal(b1-4)Glc = target: GalNAc(b1-4)Gal(b1-4)Glc
Outline: as §1

[17] = target: GalNAc(b1-4)GlcNAc(b1-3)GalNAc(b1-4)GlcNAc
Outline: as §1

GalNAc3S(b1-4)GlcNAc = target: GalNAc3S(b1-4)GlcNAc
Outline: as §1

[18] = target: GlcNAc(b1-2)Man(a1-3)[GlcNAc(b1-2)Man(a1-6)]Man(b1-4)GlcNAc(b1-4)[Fuc(a1-6)]GlcNAc
Outline: as §1

[19] = target: GlcNAc(b1-2)Man(a1-3)[GlcNAc(b1-4)][GlcNAc(b1-2)Man(a1-6)]Man(b1-4)GlcNAc(b1-4)GlcNAc
Outline: as §1

[20] = target: GlcNAc(b1-2)[GlcNAc(b1-6)]Man(a1-6)[GlcNAc(b1-4)][GlcNAc(b1-2)Man(a1-3)]Man(b1-4)GlcNAc(b1-4)GlcNAc
Outline: as §1

GlcNAc(b1-3)Gal(b1-4)Glc = target: GlcNAc(b1-3)Gal(b1-4)Glc
Outline: as §1

[21] = target: GlcNAc(b1-3)Gal(b1-4)GlcNAc(b1-3)Gal(b1-4)GlcNAc(b1-3)Gal(b1-4)GlcNAc(b1-3)Gal(b1-4)GlcNAc(b1-2)Man(a1-3)[GlcNAc(b1-3)Gal(b1-4)GlcNAc(b1-3)Gal(b1-4)GlcNAc(b1-3)Gal(b1-4)GlcNAc(b1-3)Gal(b1-4)GlcNAc(b1-2)Man(a1-6)]Man(b1-4)GlcNAc(b1-4)[Fuc(a1-6)]GlcNAc
Outline: as §1

[22] = target: GlcNAc(b1-3)Gal(b1-4)GlcNAc(b1-3)GalNAc
Outline: as §1

[23] = target: GlcNAc(b1-3)Gal(b1-4)GlcNAc(b1-6)[GlcNAc(b1-3)]Gal(b1-4)GlcNAc
Outline: as §1

[24] = target: GlcNAc(b1-3)[GlcNAc(b1-4)][GlcNAc(b1-6)]GlcNAc
Outline: as §1

[25] = target: GlcNAc(b1-4)GlcNAc(b1-4)GlcNAc(b1-4)GlcNAc(b1-4)GlcNAc
Outline: as §1

Kdn(a2-6)Gal(b1-4)GlcNAc = target: Kdn(a2-6)Gal(b1-4)GlcNAc
Outline: as §1

[26] = target: Man(a1-2)Man(a1-6)[Man(a1-3)]Man(a1-6)[Man(a1-2)Man(a1-2)Man(a1-3)]Man
Outline: as §1

[27] = target: Neu5Ac(a2-3)Gal(b1-4)GlcNAc(b1-2)[Neu5Ac(a2-3)Gal(b1-4)GlcNAc(b1-4)]Man(a1-3)[GlcNAc(b1-4)][Neu5Ac(a2-3)Gal(b1-4)GlcNAc(b1-2)[Neu5Ac(a2-3)Gal(b1-4)GlcNAc(b1-6)]Man(a1-6)]Man(b1-4)GlcNAc(b1-4)GlcNAc
Outline: as §1

[28] = target: Neu5Ac(a2-3)Gal(b1-4)[Fuc(a1-3)]GlcNAc(b1-3)Gal(b1-4)[Fuc(a1-3)]GlcNAc(b1-3)Gal(b1-4)[Fuc(a1-3)]GlcNAc
Outline: as §1

Neu5Ac(a2-3)GalNAc = target: Neu5Ac(a2-3)GalNAc
Outline: as §1

[29] = target: Neu5Ac(a2-6)Gal(b1-4)GlcNAc(b1-2)Man(a1-3)[Gal(b1-4)GlcNAc(b1-2)Man(a1-6)]Man(b1-4)GlcNAc(b1-4)GlcNAc
Outline: as §1

[30] = target: Neu5Ac(a2-6)Gal(b1-4)GlcNAc(b1-2)Man(a1-6)Man(b1-4)GlcNAc(b1-4)GlcNAc
Outline: as §1

[31] = target: Neu5Ac(a2-6)Gal(b1-4)GlcNAc(b1-3)Gal(b1-4)GlcNAc(b1-6)[Gal(b1-3)]GalNAc
Outline: as §1

[32] = target: Neu5Ac(a2-6)Gal(b1-4)GlcNAc(b1-6)[Gal(b1-3)GlcNAc(b1-3)]Gal(b1-4)Glc
Outline: as §1

[33] = target: Neu5Ac(a2-6)Gal(b1-4)GlcNAc6S
Outline: as §1

[34] = target: Neu5Gc(a2-3)Gal(b1-3)[Fuc(a1-4)]GlcNAc
Outline: as §1

B1: pTFF2 (Sus scrofa), P01359 (protein)
chain: KPAACRCSRQDPKNRVNCGFPGITSDQCFTSGCCFDSQVPGVPWCFKPLPAQESEECVMEVSARKNCGYPGISPEDCAARNCCFSDTIPEVPWCFFPMSVEACHY
**Q.** What does the source list for B1?
**A.** glycan array binding signal (z-score) [1]: -0.047; glycan array binding signal (z-score) [2]: 0.121; glycan array binding signal (z-score) [3]: 0.716; glycan array binding signal (z-score) [4]: -0.991; glycan array binding signal (z-score) (Fuc(a1-2)[Gal(a1-3)]Gal): -0.204; glycan array binding signal (z-score) [5]: -0.303; glycan array binding signal (z-score) [6]: 0.535; glycan array binding signal (z-score) [7]: -0.048; glycan array binding signal (z-score) [8]: -0.109; glycan array binding signal (z-score) (Gal(a1-3)Gal): -0.276; glycan array binding signal (z-score) [9]: 0.196; glycan array binding signal (z-score) [10]: 2.45; glycan array binding signal (z-score) (Gal(b1-2)Gal): -1.31; glycan array binding signal (z-score) (Gal(b1-3)GalNAc(b1-3)Gal): 2.98; glycan array binding signal (z-score) [11]: 2.82; glycan array binding signal (z-score) (Gal(b1-4)GlcNAc(b1-2)Man): -2.22; glycan array binding signal (z-score) [12]: -0.702; glycan array binding signal (z-score) [13]: -0.47; glycan array binding signal (z-score) [14]: 2.48; glycan array binding signal (z-score) [15]: 2.62; glycan array binding signal (z-score) (Gal3S(b1-3)GalNAc): 0.185; glycan array binding signal (z-score) (Gal6S(b1-4)GlcNAc6S): 0.285; glycan array binding signal (z-score) [16]: -0.4; glycan array binding signal (z-score) (GalNAc(b1-3)GlcNAc): 0.736; glycan array binding signal (z-score) (GalNAc(b1-4)Gal(b1-4)Glc): 4.38; glycan array binding signal (z-score) [17]: -0.11; glycan array binding signal (z-score) (GalNAc3S(b1-4)GlcNAc): 2.64; glycan array binding signal (z-score) [18]: -1.4; glycan array binding signal (z-score) [19]: 0.002; glycan array binding signal (z-score) [20]: 0.104; glycan array binding signal (z-score) (GlcNAc(b1-3)Gal(b1-4)Glc): -0.368; glycan array binding signal (z-score) [21]: 4.15; glycan array binding signal (z-score) [22]: 3.21; glycan array binding signal (z-score) [23]: -0.954; glycan array binding signal (z-score) [24]: 0.277; glycan array binding signal (z-score) [25]: -0.168; glycan array binding signal (z-score) (Kdn(a2-6)Gal(b1-4)GlcNAc): 0.54; glycan array binding signal (z-score) [26]: 0.712; glycan array binding signal (z-score) [27]: 6.13; glycan array binding signal (z-score) [28]: -0.094; glycan array binding signal (z-score) (Neu5Ac(a2-3)GalNAc): 1.05; glycan array binding signal (z-score) [29]: 0.708; glycan array binding signal (z-score) [30]: 2.29; glycan array binding signal (z-score) [31]: -0.859; glycan array binding signal (z-score) [32]: -0.007; glycan array binding signal (z-score) [33]: -1.45; glycan array binding signal (z-score) [34]: 0.024
